This is a sample that favours compounds with a hit; in the whole collection about 6.5% have one here.
Lassa entry inh: Lassa virus entry inhibition | Lassa virus pseudotype entry inhibition, cell reporter | Potency, µM (highest dose often 37.9 µM), inactives show at the highest dose activity change, negative = inhibition, hits mostly inhibitors | actives 1.2% (n = 300,000); calls by dose curve; tested in HEK293 cells; also: potency is read from the fitted curve at half-maximal effect; nearly all actives have a fitted effect of over 50% in size
Marburg entry inh: blocks Marburg virus binding to or entry into cells; Marburg virus pseudotyped entry inhibition, cell reporter; Potency, µM (series often up to 37.8 µM), inactives show at the top dose activity change, negative = inhibition, usual class: inhibitors; actives 1.8% (n = 300,000); calls by dose curve; tested in HEK293 cells; also: potency is read from the fitted curve at half-maximal effect
Vaccinia Venus: vaccinia inhibition (Venus reporter). Vaccinia virus Venus reporter expression, fluorescence. Potency, µM (highest dose often 36.5 µM), inactives show top-dose activity change, negative = inhibition, hits mostly inhibitors. actives 0.46% (n = 330,000); calls by dose curve; tested in A549 cells; also: potency is read from the fitted curve at half-maximal effect; nearly all actives have a fitted effect of over 30% in size
VACV mCherry inh: vaccinia inhibition (mCherry reporter); Vaccinia virus mCherry reporter infection, fluorescence; Potency, µM (titrated, usually from 36.5 µM), without a hit: top-dose activity change, negative = inhibition, most hits filed as inhibitors; actives 0.63% (n = 310,000); AID 720579; calls by dose curve; tested in A549 cells; also: potency is read from the fitted curve at half-maximal effect; nearly all actives have a fitted effect of over 35% in size
HCMV antiviral: inhibitors of human cytomegalovirus; activity change, negative = inhibition, % at 57.5 µM; HFF cells, HCMV-luciferase reporter, 72 h; stronger effect = lower value; AID 1259415; actives 4.5% (n = 410,000); in the data active = activity change below about -60%; inconclusive = no clear call, values can overlap the other calls; inactive = above about -39%
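Compounds were evaluated in HFFs infected with an HCMV luciferase reporter virus (MOI 1 PFU/cell). Luciferase in lysates collected 72 h post infection served as the replication measure.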
FMDV inh: blocks foot and mouth disease virus. FMDV antiviral cell-based qHTS. Potency, µM (series often up to 57.9 µM), for the others: at the highest dose activity change, negative = inhibition, hits mostly inhibitors. actives 1.2% (n = 410,000). AID 1159524; calls by dose curve; tested in HEK293T cells; also: read-out not given here; potency is read from the fitted curve at half-maximal effect; nearly all actives have a fitted effect of over 45% in size
An asterisk follows results filed as active; [ ] = remark or other dose. % is scaled to controls: 0 for no effect and ±100 for the full control effect.

How did O=C(Nc1ccc(F)cc1)c1nn(-c2ccccc2)c(=O)cc1Cl do in these assays?
Lassa entry inh: inconclusive; Marburg entry inh: 7.08µM*; Vaccinia Venus: 28.2µM*; VACV mCherry inh: inconclusive; HCMV antiviral: -100.2*; FMDV inh: 22.4µM*

What do the screens show for `COc1ccc(N(C(=O)c2ccco2)C(C(=O)NC2CCCCC2)c2cccs2)cc1OC` (stereo not drawn)?
Lassa entry inh: inconclusive; Marburg entry inh: -3.1%; Vaccinia Venus: -11.4%; HCMV antiviral: -2.1; FMDV inh: 14.3%

What do the screens show for `NC1=CC(=O)C(=O)c2ccccc21`?
Lassa entry inh: inconclusive; Marburg entry inh: inconclusive; Vaccinia Venus: inconclusive; VACV mCherry inh: 14.1µM*; HCMV antiviral: -63.6*; FMDV inh: 39.8µM*

How did CCN1CCN(c2nc3c(C)cccn3c(=O)c2/C=C(\C#N)C(=O)NC)CC1 do in these assays?
Lassa entry inh: inconclusive; Marburg entry inh: -7.3%; Vaccinia Venus: -13.9%; VACV mCherry inh: -11.8%; HCMV antiviral: -72.4*; FMDV inh: -8.2%

How did CCOCCCNC(=O)Cn1ncc2c([nH]c3ccccc32)c1=O do in these assays?
Lassa entry inh: -16.8%[46.1 µM]; Vaccinia Venus: 3.1%; VACV mCherry inh: -0.7%; HCMV antiviral: 10.0; FMDV inh: -14.1%

How did O=C(Nc1ccc(Cl)cc1)c1cc(S(=O)(=O)NC2CCCCCC2)ccc1F do in these assays?
Lassa entry inh: inconclusive; Vaccinia Venus: inconclusive; VACV mCherry inh: inconclusive; HCMV antiviral: -66.8*; FMDV inh: 1.4%

What do the screens show for `CCOc1ccc(CC(=O)NCCc2sc3nc(-c4ccc(F)cc4)nn3c2C)cc1`?
Lassa entry inh: -13.0%[46.1 µM]; Vaccinia Venus: -25.7%; VACV mCherry inh: -16.7%; HCMV antiviral: 38.0; FMDV inh: -22.2%

What do the screens show for `CC(=O)Nc1ccc(S(=O)(=O)NCC2CCC(C(=O)NCc3ccccc3Cl)CC2)cc1` (stereo not drawn)?
Lassa entry inh: -11.6%[46.1 µM]; Vaccinia Venus: -1.5%; VACV mCherry inh: -5.0%; HCMV antiviral: 0.0; FMDV inh: 27.5%

Results for CC(=O)O[C@@H]1[C@H]2[C@@H](C[C@@H](C)[C@@H]3C=CC(=O)[C@@]13C)OC(=O)[C@@H]2C ?
Vaccinia Venus: inconclusive; VACV mCherry inh: -27.3%; HCMV antiviral: -1.9; FMDV inh: 0.0%

Results for O=C(CCCN1C(=O)/C(=C\c2ccccc2)SC1=S)Nc1ccc(O)cc1 ?
Lassa entry inh: inconclusive; Marburg entry inh: inconclusive; Vaccinia Venus: 28.2µM*; VACV mCherry inh: inconclusive; HCMV antiviral: -95.8*; FMDV inh: -24.4%

Results for NC[C@H]1O[C@H](O[C@H]2[C@H](O)[C@@H](O[C@H]3O[C@H](CO)[C@@H](O)[C@H](N)[C@H]3O)[C@H](N)C[C@@H]2N)[C@H](N)[C@@H](O)[C@@H]1O ?
Vaccinia Venus: -9.1%; VACV mCherry inh: -16.0%; FMDV inh: -2.0%

Results for CC1CCc2c(sc3ncnc(SCC(=O)N(C)C4CCS(=O)(=O)C4)c23)C1 (stereo not drawn) ?
HCMV antiviral: active; FMDV inh: -6.5%

Results for C=CC[n+]1ccc(/C=C2\C=Cc3cc(C)ccc3N2CC)c2ccccc21 ?
FMDV inh: 35.5µM*

How did COc1ccc(NC(=O)C2(c3cccs3)CCOCC2)cc1Cl do in these assays?
Lassa entry inh: -3.3%[46.1 µM]; Vaccinia Venus: 2.8%; VACV mCherry inh: -3.8%; HCMV antiviral: 16.1; FMDV inh: -25.8%

How did CCCCN(CCCC)c1ncnc2nc[nH]c12 do in these assays?
Vaccinia Venus: inconclusive; VACV mCherry inh: -25.9%; HCMV antiviral: -90.9*; FMDV inh: inconclusive

What do the screens show for `Cc1cc(NC(=O)CSc2nc3ccccc3c(=O)n2C(C)c2ccccc2)no1` (stereo not drawn)?
Lassa entry inh: 2.51µM*; Marburg entry inh: 3.16µM*; Vaccinia Venus: -22.9%; HCMV antiviral: inconclusive; FMDV inh: -24.1%

Results for COc1ccc(-c2c(C)[nH]n3c(=O)c(Cc4ccccc4)c(C)nc23)cc1OC ?
Lassa entry inh: inconclusive; Marburg entry inh: 7.94µM*; Vaccinia Venus: -20.7%; VACV mCherry inh: -13.0%; HCMV antiviral: -23.6; FMDV inh: -4.0%

How did NC(=O)c1ccc(NC(=O)c2ccc(COc3ccccc3Br)cc2)cc1 do in these assays?
Lassa entry inh: 15.0%; Marburg entry inh: -10.7%; Vaccinia Venus: 5.3%; VACV mCherry inh: -5.9%; HCMV antiviral: -19.2; FMDV inh: 14.3%

How did COc1ccc(-n2nnnc2C2CCN(S(=O)(=O)c3ccc(C)cc3)CC2)cc1 do in these assays?
Lassa entry inh: 4.8%[46.1 µM]; Marburg entry inh: inconclusive; Vaccinia Venus: -18.5%; VACV mCherry inh: -20.2%; HCMV antiviral: -0.5; FMDV inh: -26.5%

Results for CC1=CC(C)(C)n2c(O)c(C3=NC(=S)NC3=O)c3cc(OC(=O)c4cccc5ccccc45)cc1c32 ?
Lassa entry inh: -13.0%; Marburg entry inh: -8.9%; Vaccinia Venus: 0.1%; VACV mCherry inh: -12.9%; HCMV antiviral: -71.6*; FMDV inh: inconclusive

Results for O=C(N[C@@H]1CC[C@@H](CCn2cc(-c3ccccc3)nn2)O[C@@H]1CO)c1cnccn1 ?
Vaccinia Venus: -5.4%; VACV mCherry inh: 2.8%; HCMV antiviral: -70.4*; FMDV inh: -13.6%

How did CC(=O)c1c(C)[nH]c(C(=O)OCC(=O)Nc2cccc(S(=O)(=O)N3CCCC3)c2)c1C do in these assays?
Lassa entry inh: inconclusive; Marburg entry inh: inconclusive; Vaccinia Venus: -24.1%; VACV mCherry inh: -5.7%; HCMV antiviral: -65.1*; FMDV inh: 14.1µM*

How did Cc1cc(N=NC(=O)c2ccccc2O)c2ccccc2c1O do in these assays?
Lassa entry inh: -20.8%; Marburg entry inh: inconclusive; HCMV antiviral: -72.7*; FMDV inh: -18.2%

How did C[n+]1ccccc1/C=C/c1ccccc1Cl do in these assays?
Lassa entry inh: 2.3%[46.1 µM]; Marburg entry inh: -2.4%[46.1 µM]; Vaccinia Venus: -25.0%; VACV mCherry inh: -29.1%; HCMV antiviral: -78.5*; FMDV inh: -6.1%

Results for CN1CCN(c2ccc(Cl)cc2NC(=O)c2ccc(S(=O)(=O)N(C)C)cc2)CC1 ?
Lassa entry inh: -3.0%; Marburg entry inh: inconclusive; Vaccinia Venus: -16.8%; VACV mCherry inh: inactive; HCMV antiviral: 77.0; FMDV inh: 6.0%

How did COc1ccc(C)cc1NC(=O)NC(C)c1c(-n2cccc2)sc(C)c1C (stereo not drawn) do in these assays?
Marburg entry inh: inconclusive; Vaccinia Venus: -23.3%; VACV mCherry inh: -17.5%; HCMV antiviral: -31.1; FMDV inh: -15.7%

Results for CN(C(=O)/C=C/c1ccc2c(c1)OCO2)c1ccccc1 ?
Lassa entry inh: 4.4%; Marburg entry inh: -7.9%; Vaccinia Venus: -13.2%; VACV mCherry inh: inactive; HCMV antiviral: 0.0; FMDV inh: 42.4%

Results for CN(c1ccc(-c2csc(NC(=O)CCCc3nc4ccccc4c(=O)[nH]3)n2)cc1)S(C)(=O)=O ?
Vaccinia Venus: -20.1%; VACV mCherry inh: -8.6%; HCMV antiviral: -19.5; FMDV inh: 35.5µM*

How did CN(C)c1ccc(-c2nc(NC3CCNCC3)c3ccccc3n2)cc1 do in these assays?
Vaccinia Venus: 11.2µM*; VACV mCherry inh: 11.2µM*; FMDV inh: 40.6%

Bioassay records deposited in PubChem BioAssay by National Center for Advancing Translational Sciences (NCATS).
